This passage reports growth results from PubChem BioAssay (NCI).

Some test systems named below: NCI-H23 lung; NCI-H226 lung; NCI-H322M lung; HOP-62 NSCLC; NCI-H460 lung; HOP-92 NSCLC; NCI-H522 lung; A549/ATCC NSCLC; 786-0 renal; COLO 205 colon; DU-145 prostate; K-562 leukemia; MALME-3M melanoma; MDA-MB-231 breast; SF-268 CNS; SF-295 CNS; SF-539 CNS; UACC-257 melanoma; M14 melanoma.
What all share (experiment): NCI-60 one-dose screen, 48 h (100 = growth as untreated, 0 = no growth, -100 = all killed)
Holding throughout (conditions): 10 µM unless noted

The panel holds about 83,000 compounds, 20% with a hit somewhere; the sample as a whole holds those more often.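 Treatment: one concentration, 48 hours, 96-well format. Scoring: percent growth, with anything below 10 considered active.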 Values without a mark were called inactive. Calls of active or inactive are those of the source.

Take `COc1cc(/C=C/C(=O)c2c(C)oc3nc[nH]c(=O)c23)ccc1O`: the growth in the assay with NCI-H23 lung was 98.7%; in the assay with NCI-H226 lung, 102%; with NCI-H322M lung, 98.3%; in the assay on HOP-62 NSCLC, 93.9%; in the assay on NCI-H460 lung, 103%; in the assay with HOP-92 NSCLC it was 116%. For the same compound, the growth in the assay with NCI-H522 lung is 101%; with A549/ATCC NSCLC, 101%; with 786-0 renal, 102%; in the assay with COLO 205 colon it was 102%; with DU-145 prostate, 116%; with K-562 leukemia it was 111%. Besides, the growth with MALME-3M melanoma was 103%; with MDA-MB-231 breast it was 106%; in the assay on SF-268 CNS, 99.6%; in the assay on SF-295 CNS, 99.3%; in the assay with SF-539 CNS, 97.5%; with UACC-257 melanoma, 96.6%. Moreover, the growth in the assay on M14 melanoma was 99.6%.
In the case of `Cc1cc(NC(=O)c2cnc(N3CCN(CCOCCOCCOCCOCCC(=O)N[C@H](C(=O)N4C[C@H](O)C[C@H]4C(=O)N[C@@H](C)c4ccc(-c5scnc5C)cc4)C(C)(C)C)CC3)cn2)c2ncccc2c1`, the growth in the assay on NCI-H23 lung was 4.34% (active); in the assay with NCI-H226 lung, 1.46% (active); with NCI-H322M lung, 35.6%; in the assay with HOP-62 NSCLC, 4.92% (active); with NCI-H460 lung, 7.54% (active); with HOP-92 NSCLC, 4.9% (active). Also, the growth is -15.6% (active) with NCI-H522 lung; 66.7% in the assay on A549/ATCC NSCLC; 29.9% in the assay on 786-0 renal; 47.1% with COLO 205 colon; 35% in the assay with DU-145 prostate; 6.65% (active) in the assay with K-562 leukemia. Besides, the growth with MALME-3M melanoma was -31.7% (active); in the assay on MDA-MB-231 breast, -61.6% (active); in the assay with SF-268 CNS, 8.05% (active); in the assay with SF-295 CNS, -14.9% (active); with SF-539 CNS, -75.5% (active); with UACC-257 melanoma, -5.78% (active). Besides, in the assay on M14 melanoma, the growth was -33.7% (active).
As to `COc1ccc(C(O)c2cc3c(N)c(C(=O)Nc4cccc(OC)c4)sc3nc2C)cc1` (configuration not stated), the growth is 30% in the assay on NCI-H23 lung; 45.9% in the assay with NCI-H226 lung; 38.8% in the assay on NCI-H322M lung; 26.5% in the assay with HOP-62 NSCLC; 1.65% (active) in the assay with NCI-H460 lung; 37% in the assay with HOP-92 NSCLC. In addition, the growth was -27.4% (active) in the assay with NCI-H522 lung; 9.44% (active) in the assay on A549/ATCC NSCLC; 33.9% in the assay on 786-0 renal; -42.8% (active) in the assay with COLO 205 colon; 6.75% (active) in the assay with DU-145 prostate; 7.83% (active) in the assay with K-562 leukemia. In addition, the growth in the assay on MALME-3M melanoma is 52.3%; with MDA-MB-231 breast, 12.1%; in the assay with SF-268 CNS, 27%; with SF-295 CNS, 3.76% (active); in the assay on SF-539 CNS, -12% (active); in the assay with UACC-257 melanoma, 49.7%. Besides, the growth in the assay on M14 melanoma is 11.8%.
`Cn1c(=O)c2[nH]c(CCCc3nc4c([nH]3)c(=O)n(C)c(=O)n4C)nc2n(C)c1=O`: the growth in the assay with NCI-H23 lung is 117%; in the assay on NCI-H226 lung, 105%; in the assay on NCI-H322M lung it was 114%; in the assay with HOP-62 NSCLC it was 97.4%; in the assay on NCI-H460 lung, 105%; in the assay with HOP-92 NSCLC, 101%. Further, the growth is 112% in the assay with NCI-H522 lung; 105% with A549/ATCC NSCLC; 107% in the assay with 786-0 renal; 111% with COLO 205 colon; 118% in the assay on DU-145 prostate; 105% in the assay with K-562 leukemia. Further, the growth was 108% in the assay with MALME-3M melanoma; 113% in the assay with MDA-MB-231 breast; 104% with SF-268 CNS; 111% with SF-295 CNS; 98.9% in the assay on SF-539 CNS; 114% in the assay on UACC-257 melanoma. Moreover, the growth with M14 melanoma is 111%.
Turning to `CC1=CC2(C)/C=C(C)/C=C\CC(O)/C=C3/C=CC(=C4C(=O)OC2(CC1C)C4=O)OC3` (configuration not stated), the growth in the assay with NCI-H23 lung was -97.5% (active); in the assay on NCI-H226 lung, 59.4%; in the assay on NCI-H322M lung, 98.8%; with HOP-62 NSCLC, 90.9%; in the assay on NCI-H460 lung it was 29.2%; in the assay on HOP-92 NSCLC, -75.7% (active). Also, the growth in the assay on NCI-H522 lung is -50.5% (active); in the assay on A549/ATCC NSCLC it was 8.64% (active); in the assay with 786-0 renal, -92.1% (active); with COLO 205 colon, -80.5% (active); with DU-145 prostate, -85.4% (active); with K-562 leukemia, 2.75% (active). In addition, the growth in the assay on MALME-3M melanoma was -96.3% (active); in the assay with MDA-MB-231 breast, 24.2%; in the assay on SF-268 CNS it was -22.4% (active); in the assay with SF-295 CNS it was 41.4%; in the assay with SF-539 CNS, -82.1% (active); with UACC-257 melanoma, -57% (active). Besides, the growth with M14 melanoma was -77.1% (active).
On to `C#Cc1cccc(NC(=O)Nc2ccc(NC(=O)CCl)cc2)c1`, for which the growth was -66.6% [8.25 µM] (active) with NCI-H23 lung; -27.4% [8.25 µM] (active) in the assay on NCI-H226 lung; 86.8% [8.25 µM] in the assay with NCI-H322M lung; -6.94% [8.25 µM] (active) in the assay on HOP-62 NSCLC; -23.9% [8.25 µM] (active) with NCI-H460 lung; -66.5% [8.25 µM] (active) with HOP-92 NSCLC. The growth in the assay with NCI-H522 lung was -70.8% [8.25 µM] (active); with A549/ATCC NSCLC, 45.3% [8.25 µM]; in the assay on 786-0 renal, -71.5% [8.25 µM] (active); with COLO 205 colon it was -58.2% [8.25 µM] (active); in the assay on DU-145 prostate it was 22.3% [8.25 µM]; in the assay with K-562 leukemia it was 3.37% [8.25 µM] (active). Also, the growth is -80.5% [8.25 µM] (active) in the assay with MALME-3M melanoma; -72.6% [8.25 µM] (active) in the assay on MDA-MB-231 breast; -82.9% [8.25 µM] (active) in the assay on SF-268 CNS; 79.5% [8.25 µM] in the assay with SF-295 CNS; -99.6% [8.25 µM] (active) with SF-539 CNS; 35.1% [8.25 µM] in the assay on UACC-257 melanoma. Further, the growth with M14 melanoma is 4.51% [8.25 µM] (active).
`COc1cc(/C=C2\C(=O)N(Cc3ccc(Cl)cc3)c3ccccc32)cc(OC)c1OC`: the growth is 34.4% in the assay with NCI-H23 lung; 46.7% in the assay on NCI-H226 lung; 66.9% with NCI-H322M lung; 55.9% in the assay with HOP-62 NSCLC; 25.2% in the assay with NCI-H460 lung; 44% with HOP-92 NSCLC. For the same compound, the growth in the assay on NCI-H522 lung is 11.4%; with A549/ATCC NSCLC, 9.8% (active); with 786-0 renal, 32.7%; with COLO 205 colon, 48%; in the assay on DU-145 prostate it was -39.1% (active); with K-562 leukemia, 8.83% (active). The growth in the assay on MALME-3M melanoma was 65.5%; in the assay with MDA-MB-231 breast, 23.3%; with SF-268 CNS, 10.9%; with SF-295 CNS, 40.9%; in the assay with SF-539 CNS, 23.3%; in the assay on UACC-257 melanoma, 21.9%. For the same compound, the growth with M14 melanoma was 37.7%.
Regarding `CN1C(=O)N(C)C2NC(N/N=C/c3ccccc3)=NC21` (configuration not stated), the growth was 100% with NCI-H23 lung; 95% with NCI-H226 lung; 94.5% in the assay with NCI-H322M lung; 94.5% in the assay on HOP-62 NSCLC; 103% in the assay with NCI-H460 lung; 102% in the assay with HOP-92 NSCLC. Besides, the growth in the assay on NCI-H522 lung was 104%; with A549/ATCC NSCLC, 100%; in the assay with 786-0 renal, 104%; in the assay with COLO 205 colon it was 106%; in the assay on DU-145 prostate, 108%; in the assay on K-562 leukemia it was 107%. Besides, the growth is 97.9% with MALME-3M melanoma; 104% with MDA-MB-231 breast; 99.8% with SF-268 CNS; 101% in the assay on SF-295 CNS; 94.9% with SF-539 CNS; 98.8% with UACC-257 melanoma. For the same compound, the growth with M14 melanoma is 98.8%.
